Bioassay records from PubChem.
RGS12 GoLoco inh: qHTS Assay for Inhibitors of RGS12 GoLoco Motif Activity (Red Fluorophore); Guanine nucleotide-binding protein G(i) subunit alpha-1 (Homo sapiens), P63096; Gai1:RGS12 GoLoco peptide FP, rhodamine, 10 min; Potency, µM (doses to about 61.6 µM), without a hit: top-dose activity, negative = inhibition, actives largely listed as inhibitors; hit rate 0.44% among 230,000; active = well fitted inhibition curve with a large enough effect, not every such curve was filed as active; inactive = no such curve, though single readings can be large or run the other way; also: potency is read from the fitted curve at half-maximal effect; % is scaled to controls: 0 for no effect and ±100 for the full control effect; nearly all actives have a fitted effect of over 30% in size
Target sequence (P63096 whole entry, looked up): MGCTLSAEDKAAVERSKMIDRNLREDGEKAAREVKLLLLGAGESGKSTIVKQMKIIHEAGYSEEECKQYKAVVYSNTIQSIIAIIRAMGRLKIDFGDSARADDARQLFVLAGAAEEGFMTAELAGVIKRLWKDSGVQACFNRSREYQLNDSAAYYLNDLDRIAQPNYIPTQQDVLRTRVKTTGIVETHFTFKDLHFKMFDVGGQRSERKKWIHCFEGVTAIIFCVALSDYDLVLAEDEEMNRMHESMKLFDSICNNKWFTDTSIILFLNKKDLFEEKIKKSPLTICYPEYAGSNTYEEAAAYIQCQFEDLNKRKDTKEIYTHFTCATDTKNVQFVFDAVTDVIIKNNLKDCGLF
Vif-APOBEC3F blk: qHTS for Inhibitors of Vif-A3F Interactions: qHTS. HeLa A3F-eYFP + Vif (tagged APOBEC3F with the HIV-1 protein that degrades it), YFP fluorescence increase. Potency, µM (highest dose often 46.1 µM), inactives show at the highest dose activity, negative = active. hit rate 0.2% among 390,000. AID 602313, 2012; also: potency is read from the fitted curve at half-maximal effect; % of control where 0% means no effect; nearly all actives have a fitted effect of over 65% in size
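Fluorescence increase (Ex 488/Em 500-530) after overnight compound treatment at 37 deg C flags inhibition of Vif-driven A3F-eYFP loss in stable HeLa A3F-eYFP/Vif cells seeded overnight beforehand.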
IL-2 act: qHTS of IL-2 Activators | IL-2 activation reporter assay, cell-based qHTS; stimulated with anti-CD3/CD4/CD28 beads; in transgenic mouse T cells | AID 652025, 2013 | hit rate 0.065% among 360,000 | activation, % (series mostly up to about 46 µM); in the data active = activation above about 50%; inconclusive = mostly about 30% to 49%; also: 0% is about no effect
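Screening format: compound pinned onto unstimulated transgenic mouse T cells, 60 min incubation, then anti-CD3/anti-CD4/anti-CD28 bead stimulation for 18 hours at 37 degrees C, followed by EGFP and DsRed detection.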
PKM2 activator: qHTS Assay for Activators of Human Muscle isoform 2 Pyruvate Kinase | Pyruvate kinase PKM (Homo sapiens), P14618 | purified PKM2, Kinase-Glo ATP luminescence, activation; response scale: 0% is enzyme alone, no compound | Potency, µM (doses to about 57.5 µM), without a hit: at the top dose activation, hits mostly activators | hit rate 0.34% among 260,000 | AID 1631, 2009; also: potency is read from the fitted curve at half-maximal effect; % is scaled to controls: 0 for no effect and ±100 for the full control effect; nearly all actives have a fitted effect of over 55% in size
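Purified hPK-M2 (>95%) run at intermediate activity with 0.1 mM ADP and 0.5 mM PEP in 50 mM imidazole pH 7.2, KCl, MgCl2; 1 h room temperature. ATP formed read by Kinase-Glo luminescence; normalized to uninhibited and no-enzyme controls.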
GCN5L2 inh: qHTS Assay for Inhibitors of GCN5L2. Histone acetyltransferase KAT2A (Homo sapiens), Q92830. GCN5L2 HAT assay, ThioGlo1 CoA-SH fluorescence. Potency, µM (top dose mostly 58.9 µM), for inactives: at the highest dose activity change, negative = inhibition, usual class: inhibitors. hit rate 0.21% among 390,000; also: potency is read from the fitted curve at half-maximal effect; % is scaled to controls: 0 for no effect and ±100 for the full control effect
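GCN5L2 (20 nM) in 50mM HEPES pH 7.5, 0.1mM EDTA, 0.01% Tween-20 preincubated 15 min with compounds at room temperature. Reaction started with H3(1-25) 75uM, acetyl-CoA 70uM, ThioGlo1 50uM; CoA-thiol fluorescence (Ex340/Em540) read at 0 and 20 min.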
Vif-A3G inh: qHTS for Inhibitors of Vif-A3G Interactions: qHTS; DNA dC->dU-editing enzyme APOBEC-3G (Homo sapiens), Q9HC16; HeLa A3G-eYFP + Vif (tagged APOBEC3G with the HIV-1 protein that degrades it), YFP fluorescence, overnight; Potency, µM (doses to about 46.1 µM), without a hit: at the highest dose activity, negative = active, actives largely listed as inhibitors; hit rate 0.076% among 410,000; AID 602310, 2012; also: potency is read from the fitted curve at half-maximal effect; % is scaled to controls: 0 for no effect and ±100 for the full control effect; nearly all actives have a fitted effect of over 60% in size
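Read-out is eYFP fluorescence (Ex 488/Em 500-530) from Vif-expressing HeLa A3G-eYFP cells; more signal means A3G escaped Vif-mediated degradation. Cells plated overnight, compound pinned in, incubated overnight at 37 deg C.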
* = called active by the depositor; ? = inconclusive; / = not tested or not shown. Rows were chosen to be rich in hits. Some 0.77% of all compounds tested hit in one or more screens of this group. Unless noted, calls follow the shape of the dose curve; as a rule, active = well fitted curve in the direction sought with a large enough effect; inconclusive = small, poorly fitted or top-dose-only effect, or another doubt; inactive = no such curve, though single readings can be large; an effect the other way counts as inactive or inconclusive.

SMILES	RGS12 GoLoco inh	Vif-APOBEC3F blk	IL-2 act	PKM2 activator	GCN5L2 inh	Vif-A3G inh
CCc1cc2c(NCC3CCCO3)ncnc2s1 (centres undefined)	3.1%	17.0%	0.6	4.8%	-1.5%	-0.2%
N=C1/C(=C\c2coc3ccccc3c2=O)C(=O)N=C2SC(c3ccncc3)=NN12	40.6%	25.1µM*	1.6	22.5%	?	?
Cc1ccc(NC(=O)Cn2c(O)c(N=NC(=O)c3ccncc3)c3ccccc32)cc1	6.0%	3.98µM*	-0.3	0.6%	-1.2%	0.5%
CCN(CC)C(=S)Nc1cc(C(=O)OC)ccc1C(=O)OC	-6.7%	20.2%	-1.2	-20.1%	-2.4%	0.4%
Cc1ccc(Cn2cnc3nc4c(cc3c2=O)CCCC4)cc1	/	1.8%	/	/	-8.3%	-0.9%
O=C(CCNS(=O)(=O)c1cccc2nsnc12)NCc1ccco1	5.1%	11.5%	-1.1	-11.6%	-5.7%	1.7%
COc1ccc(N=c2ssnc2Cl)cc1	-5.1%	3.3%	0.6	-45.7%	12.6µM*	7.9%
COc1cc2nc(/C=C/c3ccc(N(C)C)cc3)sc2cc1SC	55.3%	8.91µM*	23.9	0.3%	-10.4%	?
CCN1CCN(CCNC(=O)c2ccc(CS(=O)(=O)c3c(Cl)cccc3Cl)o2)CC1	-1.6%	1.7%	-0.1	-4.8%	-4.9%	0.5%
Fc1ccc(/C=C/c2nccc3ccccc23)cc1	/	/	/	/	/	2.3%
O=C(c1ccccc1)N1CCN(S(=O)(=O)c2cccs2)CC1	/	2.7%	-2.1	4.6%	3.8%	-2.2%
Cc1nnc(Sc2cc(NCCCO)c([N+](=O)[O-])c3nonc23)s1	7.94µM*	12.3%	-4.4	27.1%	-24.5%	-20.5%
CC(=O)N1CCN(S(=O)(=O)c2ccc3c(c2)OCCO3)CC1	/	3.0%	0.1	/	-3.5%	0.1%
Cn1c(=O)c2cc(S(=O)(=O)NCCC(=O)Nc3ccccc3F)ccc2n(C)c1=O	0.3%	-3.6%	-0.4	0.9%	-4.2%	2.0%
O=C(Nc1cc(C(F)(F)F)ccc1-n1cncn1)c1ccc(Br)cc1	5.6%	16.3%	-2.4	-0.5%	-10.1%	-1.3%
CC(=O)OCCn1c2nc(=O)[nH]c(=O)c-2nc2cc(C)c(C)cc21	14.1µM*	-18.6%	-0.3	3.3%	?	12.6%
Cn1c(/C=C/c2ccc([N+](=O)[O-])o2)nc2ccccc2c1=O	19.0%	11.2µM*	17.9	6.7%	1.7%	2.82µM*
Cc1cc(/C=N/n2cnnc2)c(C)n1-c1ccccc1	8.2%	2.6%	-0.1	-0.4%	-2.5%	-24.8%
Cn1c(=O)c2c([nH]c(=S)n2CCCc2ccccc2)n(C)c1=O	/	1.0%	-3.1	-19.0%	11.2µM*	3.0%
Cc1csc(SCC(=O)Nc2ccc(S(=O)(=O)N3CCCC3)cc2)n1	7.7%	1.0%	-1.8	20µM*	0.8%	1.0%
CC1=Nc2ccccc2/C1=C/c1sc(=N)n(-c2nccs2)c1O	46.2%	?	-0.2	1.1%	-6.3%	12.6µM*
COc1ccc(Cl)cc1NC(=O)CSc1nc2c(oc3ccccc32)c(=O)n1Cc1ccco1	/	5.4%	/	/	-1.7%	7.6%
COc1ccc(S(=O)(=O)N2CCC(NC(=O)OCc3c(Cl)cccc3Cl)CC2)cc1	-3.4%	-0.7%	-1.3	?	-4.6%	-0.9%
O=C1C(Cl)=C(Nc2ccccc2)C(=O)c2ccccc21	8.8%	0.7%	-3.9	-8.8%	-8.3%	-10.5%
